Results as given in PubChem BioAssay (NCI).
About 83,000 compounds went through this panel and 20% of them were active in at least one assay; those are over-represented in the sample as a whole.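 Negative percent growth values reflect cell death: -40 means 40% of the cells present at the start died, and -100 means all died.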 A number with no mark means an inactive call. Calls of active or inactive are those of the source. How the source made its calls: active means growth percent below 10; inactive means the rest.

Tests used:
Experiment in all cases: NCI-60 one-dose screen, 48 h (100 = growth as untreated, 0 = no growth, -100 = all killed)
Settings in all cases: 10 µM unless noted
SK-MEL-2 melanoma = test system: SK-MEL-2 melanoma
EKVX NSCLC = test system: EKVX NSCLC
SN12C renal = test system: SN12C renal
UO-31 renal = test system: UO-31 renal
TK-10 renal = test system: TK-10 renal
CAKI-1 renal = test system: CAKI-1 renal
A498 renal = test system: A498 renal
CCRF-CEM leukemia = test system: CCRF-CEM leukemia
MOLT-4 leukemia = test system: MOLT-4 leukemia
ACHN renal = test system: ACHN renal

| SMILES | growth (SK-MEL-2 melanoma) | growth (EKVX NSCLC) | growth (SN12C renal) | growth (UO-31 renal) | growth (TK-10 renal) | growth (CAKI-1 renal) | growth (A498 renal) | growth (CCRF-CEM leukemia) | growth (MOLT-4 leukemia) | growth (ACHN renal) |
| --- | --- | --- | --- | --- | --- | --- | --- | --- | --- | --- |
| O=C(CSc1ccc(Cl)cc1)Nc1ccc(-c2nc3ccccc3s2)c(Cl)c1 | 92.9% | 59.6% | 46.5% | 38.2% | 85.4% | 53.5% | 32.1% | 41.6% | 68.3% |  |
| CN1CCN(Cc2ccc(NC(=O)c3cncc(C#Cc4ncc5cnccn45)c3)cc2C(F)(F)F)CC1 | -12.9% (active) | 77.2% | 54.5% | 18.3% | 81.4% | 31.5% | 65.2% | 41.9% | 43.5% |  |
| COc1cc(NCCCCC(C)N)c2nccc(C)c2c1 (centres undefined) | 105% | 78.3% | 87.1% | 38.2% | 99.1% | 94.8% | 68.6% | 99.7% | 81.7% |  |
| O=C(Nc1ccc2ncnc(Nc3ccc(F)c(Cl)c3)c2c1)c1cccs1 | 90.7% | 44.5% | 45.6% | 27.8% | 32.3% |  | 46% | 76.9% | 71.9% | 2.83% (active) |
| COc1ccc2[nH]c(O)c(/C=c3/ccc4c(c3)N=C(c3ccc(C(F)(F)F)cc3)N=4)c2c1 | 104% | 82.4% | 79.9% | 91.3% | 131% | 55.6% | 71.7% | 23.2% | 48% |  |
| C#CC[C@@H]1C[C@]2(C)[C@H]3CC=C4[C@H]5[C@@H](C)[C@H](C)CC[C@]5(C(=O)NCCCCN)CC[C@@]4(C)[C@]3(C)CC[C@H]2C(C)(C)[C@H]1OC(C)=O | 101% | 96% | 73.8% | 59.4% |  | 50.5% | 118% | 30% | 14.9% | 89.5% |
| COc1ccc(-c2nnc(SCC(=O)Nc3ccc(C(=O)/C=C/c4ccc(Cl)cc4)cc3)n2-c2ccccc2)cc1 | 100% | 102% | 101% | 73.8% | 109% |  | 116% | 86.5% | 81.5% | 107% |
| F | -27.7% [6.87 mM] (active) | -14.8% [6.87 mM] (active) | 27% [6.87 mM] | 12% [6.87 mM] |  | 28.9% [6.87 mM] | -28.8% [6.87 mM] (active) | 29.9% [6.87 mM] | 23.5% [6.87 mM] | 23.6% [6.87 mM] |
| O=C(Nc1ccc(Cl)c(C(F)(F)F)c1)c1ccc(Nc2ccc(Cl)nn2)cc1 | 83.3% | 55.7% | 78.9% | 0.31% (active) | 68.1% |  | 51.6% | 44.8% | 43.7% | 52.4% |
| C#CC[C@@H]1C[C@]2(C)[C@H]3CC[C@@H]4[C@H]5C(C(=C)C)CC[C@]5(C(=O)NCCN(CCN)CCN)CC[C@@]4(C)[C@]3(C)CC[C@H]2C(C)(C)[C@H]1OC(C)=O (some centres undefined) | 112% | 31% | 87.8% | 74.7% |  | 56.3% | 128% | 22.5% |  | 91.3% |
| COc1ccc(NC(=O)c2ccc(C(F)(F)F)nc2Nc2ccc(Cl)cc2C)cc1Cl | 31.9% | 11.3% | 24% | 9.94% (active) |  | 19.9% | 11.5% | 11% | 8.09% (active) | 14.5% |
| FC(F)(F)c1ccc(/C=N/Nc2nnc3n2N=C(c2ccc(Cl)cc2)CS3)cc1 | 84.2% | 66.3% | 57.8% | 39.7% | 53.1% | 63.5% | 69.9% | 99.4% | 79.5% |  |
| O=C(Nc1ccc(OS(=O)(=O)c2ccc(F)cc2)cc1)C12CC3CC(CC(C3)C1)C2 | 86% |  | 77.3% | 83.8% | 87.5% | 79.2% | 40.4% | 52.1% |  | 76.5% |
| CCn1c(CN2CCN(Cc3ccccc3)CC2)nc2cc(NC(=O)c3cccs3)ccc21 | -50.1% (active) |  | -87.6% (active) | -96.7% (active) | -94.1% (active) | -92.5% (active) | -91.6% (active) | -39.2% (active) | -11.3% (active) | -79.2% (active) |
